Where “and” joins values, the source holds several entries; their conditions need not be identical. Identical values can stand only once. Results filed as inconclusive are left out. Unmarked numbers belong to inactive results. Calls of active or inactive are those of the source. The call rests on the fitted dose curve; in most records, active means well fitted curve in the direction sought with a large enough effect; inconclusive means small, poorly fitted or top-dose-only effect, or another doubt; inactive means no such curve, though single readings can be large; an effect the other way counts as inactive or inconclusive.
Legend:
[1] = Viability qHTS for spleen associated tyrosine kinase inhibitor (SYKi) naive MV4-11 cells (AID 1963823); further: nearly all actives have a fitted effect of over 40% in size
Procedure, shortened: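 Seeding of 500 SYKi-naive MV4-11 cells per well onto pre-dispensed compounds preceded a 72 hr incubation at 37 C. Luminescent CellTiter-Glo signal, read after 10 min at room temperature, reflected viable cells.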

[2] = Cellular viability qHTS for adrenocortical cancer (ACC) cell line SW-13 (AID 1963989); settings: SW-13 ACC cells viability, CellTiter-Glo, 48 h; activity (max response): stronger effect = lower value; further: nearly all actives have a fitted effect of over 65% in size;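 on activity (max response): cells grown in serum-free medium with ITS supplement; on the % scale 0 is the no-effect control and ±100 the full control effect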
Procedure, shortened: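 IC50 and maximal-response values come from four-parameter logistic fits of titration data. SW-13 cells in serum-free medium received compounds (up to 46 uM final) for 48 h before CellTiter-Glo luminescence.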

[3] = Cellular viability qHTS for adrenocortical cancer (ACC) cell line NCI-H295R (AID 1963990); further: nearly all actives have a fitted effect of over 60% in size
Procedure, shortened: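 Adrenocortical carcinoma cells, suspended at 300 000 cells/mL in serum-free DMEM plus ITS, rested overnight before pin transfer of compound. After two days' incubation, ATP-dependent luminescence was recorded and curve-fitted.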
Potency means the concentration at half of the fitted maximal effect.

SMILES | Potency [1] | activity (max response) [2] | Potency [3] | Potency [2]
C[C@H](CN(C)C)Oc1nc(Nc2cc3cccc(Cl)c3cn2)cnc1C#N | 259 nM (active) and 934 nM (active) | -6.08% | 2.24 µM (active) | –
Clc1ccc2c(c1)Nc1ccccc1S2 | inactive | -11.9% | – | –
Cc1cc2nc3c(=O)[nH]c(=O)nc-3n(C[C@H](O)[C@H](O)[C@H](O)CO)c2cc1C | inactive | 8.72% | – | –
O=C(O)c1ccc(CN2CCC(CN[C@@H]3C[C@H]3c3ccccc3)CC2)cc1 | inactive | 7.26% | inactive | –
Cc1oc(-c2ccccc2)nc1CCC(=O)c1ccc(CC2SC(=O)NC2=O)cc1 (stereo not drawn) | inactive | -12.1% | – | –
C/C(=N\NC(=O)c1cccc(S(=O)(=O)N2CCOCC2)c1)c1cc(Cl)ccc1O | 0.525 µM (active) | – | – | 8.91 µM (active)
C=C[C@H]1CN2CC[C@H]1C[C@@H]2[C@@H](O)c1ccnc2ccc(OC)cc12 | inactive | 6.85% | inactive | –
O=C1Cc2cc(Cl)ccc2N1 | inactive | 11.1% | inactive | –
COC(=O)[C@@H]1[C@H]2C[C@H]3c4[nH]c5ccccc5c4CCN3C[C@@H]2CC[C@@H]1O | inactive | -16.5% | inactive | –
O=C(O)c1ccc(CCCc2ccc(OCCc3ccc(F)cc3)cc2)o1 | 5.17 µM (active) | – | – | 17.8 µM (active)
CCCCCCCCCCCCCC[N+](C)(C)Cc1ccccc1 | 2.99 µM (active) | – | – | 6.51 µM (active)
CCOC(=O)Oc1ccc(CCNC(=O)[C@H](CCSC)NC(C)=O)cc1OC(=O)OCC | inactive | 3.57% | – | –
CC[C@H](Nc1ncnc2nc[nH]c12)c1oc2ccccc2c(=O)c1-c1cccc(F)c1 | 5.9 µM (active) | -13.2% | – | –
CONC(=O)Nc1ccc(-c2sc3c(c2CN(C)Cc2ccccc2)c(=O)n(-c2ccccc2)c(=O)n3Cc2c(F)cccc2F)cc1 | 16.6 µM (active) | -8.17% | inactive | –
N#CC1(c2ccc(F)cc2)CCC(=O)CC1 | inactive | 6.7% | inactive | –
O=C(O)CN1C(=O)c2cccc3cccc(c23)C1=O | inactive | -3.53% | inactive | –
CC(C)(C)C(=O)N1N=CC[C@H]1c1ccccc1 | 2.35 µM (active) | 3.19% | – | –
COC(=O)CCCCC(CCSS/C(CCO)=C(\C)N(C=O)Cc1cnc(C)nc1N)SC(C)=O (stereo not drawn) | inactive | 8.22% | inactive | –
C=C1C(=O)OC2/C=C(/C)CC/C=C(/C)CCC12 (stereo not drawn) | 8.33 µM (active) | -9.66% | – | –
O=C(Cn1ccnc1[N+](=O)[O-])NCc1ccccc1 | inactive | -1.05% | – | –
CCN(CC)C(=O)Cc1csc(NS(=O)(=O)c2cccc(Cl)c2C)n1 | inactive | -19.2% | – | –
O=C1CC2(CCCC2)CC(=O)N1CCCCN1CCN(c2ncccn2)CC1 | 9.44 µM (active) | -4.13% | inactive | –
CC[C@H]1OC(=O)[C@H](C)[C@@H](O[C@H]2C[C@@](C)(OC)[C@@H](O)[C@H](C)O2)[C@H](C)[C@@H](O[C@@H]2O[C@H](C)C[C@H](N(C)C)[C@H]2O)[C@](C)(O)C[C@@H](C)C(=O)[C@H](C)[C@@H](O)[C@]1(C)O | inactive | 4.41% | – | –

SMILES | Potency [1] | activity (max response) [2] | Potency [3] | Potency [2]
c1ccc(CC2=NCCN2)cc1 | inactive | -11.9% | – | –
CO[C@@]1(NC(=O)C(C(=O)O)c2ccc(O)cc2)C(=O)N2C(C(=O)O)=C(CSc3nnnn3C)CO[C@@H]21 (stereo partly drawn) | inactive | 13.4% | inactive | –
O=c1cc(CO)occ1O | inactive | 13.4% | – | –
COc1ccc(CNC(=O)c2cc(-c3cncc(Cl)c3)cnc2-c2ccccn2)nc1OC | inactive | -20.5% | inactive | –
CCS(=O)(=O)N1CCC([C@@H](C)n2c(C)c(C(=O)NCc3c(OC)cc(C)[nH]c3=O)c3ccccc32)CC1 | inactive | 8.68% | inactive | –
CC(N)C(=O)OC(C)(C)Cc1ccc(Cl)cc1 (stereo not drawn) | inactive | 12.9% | inactive | –
CC(O)C(=O)O (stereo not drawn) | inactive | 6.49% | – | –
CCCC(=O)OCOC(=O)C1=C(C)NC(C)=C(C(=O)OC)C1c1cccc(Cl)c1Cl (stereo not drawn) | inactive | 6.2% | – | –
Nc1ccc(N)c([N+](=O)[O-])c1 | 24.3 µM (active) | -20.8% | – | –
COC(=O)[C@H]1[C@H]2C[C@@H]3c4[nH]c5cc(OC)ccc5c4CCN3C[C@H]2C[C@@H](OC(=O)COc2ccc(OC)cc2)[C@@H]1OC | inactive | -9.25% | – | –
CN1[C@@H]2CC(OC(=O)[C@H](CO)c3ccccc3)C[C@H]1[C@@H]1O[C@@H]12 (stereo partly drawn) | inactive | 1.78% | inactive | –
O=C(O)CN(CCN(CC(=O)O)CC(=O)O)CCN(CC(=O)O)CC(=O)O | inactive | 9.05% | – | –
CC(C)=CCC[C@@](C)(O)[C@H]1CC=C(C)CC1 | inactive | 18.9% | – | –
CCN1C(=O)CNc2ncc(-c3ccc(-c4ncn[nH]4)nc3C)nc21 | 0.417 µM (active) | – | 10 µM (active) | 8.91 µM (active)
C#C[C@]1(O)CC[C@H]2[C@@H]3CCC4=CC(=O)CC[C@@H]4[C@H]3CC[C@@]21C | inactive | 2.7% | – | –
C[C@H]1C[C@H]2[C@@H]3CCC4=CC(=O)C=C[C@]4(C)[C@@]3(Cl)[C@@H](O)C[C@]2(C)[C@@]1(O)C(=O)CO | 21.1 µM (active) | -3.23% | – | –
O=C(O)CC(C(=O)O)n1c(O)c(C2=c3cc(Br)ccc3=NC2=O)sc1=S (stereo not drawn) | inactive | -4.1% | inactive | –
C=CC(=O)Nc1cccc(Nc2nc(Nc3ccc(NC4CN(CCF)C4)cc3OC)ncc2C(F)(F)F)c1 | 1.3 µM (active) and 662 nM (active) | – | 8.91 µM (active) | 2.51 µM (active)
CC(CCc1ccc2c(c1)OCO2)NN (stereo not drawn) | inactive | 9.04% | inactive | –
O=C(O)/C=C(\CC(=O)O)C(=O)O | inactive | 7.17% | inactive | –
COc1ccc2nc3n[nH]c(C)c3c(NCCOCCO)c2c1 | 18.4 µM (active) and 9.34 µM (active) | 0.542% | inactive | –
CCN(CC)CCNC(C(=O)OCCC(C)C)c1ccccc1 (stereo not drawn) | inactive | -2.2% | inactive | –
Oc1cccc2[nH]ccc12 | 5.31 µM (active) | 11.5% | inactive | –

SMILES | Potency [1] | activity (max response) [2] | Potency [3] | Potency [2]
CC(C)(CO)[C@@H](O)C(=O)NCCCO | inactive | 15.4% | inactive | –
NC(N)=Nc1nc(CSCC/C(N)=N/S(N)(=O)=O)cs1 | inactive | 9.53% | inactive | –
OCc1ccc(Cl)cc1Cl | 0.0067 µM (active) | -2% | inactive | –
CCOc1ccccc1OCCN[C@H](C)Cc1ccc(OC)c(S(N)(=O)=O)c1 | inactive | 2.5% | inactive | –
Nc1ncnc2c1c(-c1cccc(OCc3ccccc3)c1)cn2C1CC(CN2CCCC2)C1 (stereo not drawn) | 0.517 µM (active) | – | 2.24 µM (active) | 25.1 µM (active)
CC(C(O)c1ccc(O)cc1)N1CCC(Cc2ccccc2)CC1 (stereo not drawn) | inactive | -9.39% | inactive | –
CC(C)COCC(CN(Cc1ccccc1)c1ccccc1)N1CCCC1 (stereo not drawn) | 13.3 µM (active) and 14.8 µM (active) | – | 15.8 µM (active) | 4.11 µM (active) and 28.2 µM (active)
Cc1ccc(O)c(-n2nc3ccccc3n2)c1 | inactive | -8.34% | inactive | –
CN1C(N)=N[C@](C)(c2cc(NC(=O)c3ccc(F)cn3)ccc2F)CS1(=O)=O | inactive | -4.84% | inactive | –
CN1CCC[C@@H]1Cc1c[nH]c2ccc(CCS(=O)(=O)c3ccccc3)cc12 | inactive | -0.887% | inactive | –
COC(=O)[C@@H]1CC2=CC(=O)CC[C@]2(C)[C@@]23O[C@@H]2C[C@@]2(C)[C@@H](CC[C@@]24CCC(=O)O4)[C@H]13 | inactive | -0.519% and -3.74% | inactive | –
O=C(C[C@@H]1C/C=C\CCC(=O)O[C@H](c2ccccc2)CNC1=O)NCc1ccc(Cl)cc1 | 4.68 µM (active) | 11.5% | inactive | –
CCCCC(CC)CNC(=O)CC(C)OC(=O)CCC(=O)O (stereo not drawn) | inactive | -6.84% | inactive | –
Nc1ccc(S(=O)(=O)NC(=O)c2ccccc2)cc1 | inactive | 4.69% | inactive | –
CC(C)(Cc1ccc2ccccc2c1)NC[C@@H](O)COc1cccc(Cl)c1C#N | 6.61 µM (active) | – | 6.31 µM (active) | 6.31 µM (active)
CCN(CC)CCCC[C@H](NC(=O)[C@H](CC(C)C)NC(=O)[C@H](C)NC(=O)[C@H](Cc1ccccc1)NC(=O)c1ccc(C(C)(C)C)cc1)C(=O)N[C@@H](CO)C(=O)OC | inactive | -29.2% | inactive | –
O=C(O)C1(C(=O)O)CCC1.[NH2-].[NH2-].[Pt+2] | inactive | 10.4% | inactive | –
Cc1c(F)cccc1NC(=O)Nc1ccc(Cl)c(S(=O)(=O)[C@H]2CCCNC2)c1O | inactive | -7.46% | inactive | –
O=C1c2ccccc2S(=O)(=O)N1CCCCN1CCN(c2ncccn2)CC1 | inactive | -8.3% | inactive | –
CN(C)CCn1nnnc1SCC1=C(C(=O)O)N2C(=O)[C@@H](NC(=O)Cc3csc(N)n3)[C@H]2SC1 | inactive | 8.48% | inactive | –
CCCCCN(CCCCC)C(=O)C(CCC(=O)O)NC(=O)c1ccc(Cl)c(Cl)c1 (stereo not drawn) | inactive | 5.36% | inactive | –
